40 sequences from the supplement of paper PMC6555819 can be followed below.

The test system of the first experiment is PXR:RXRa (NR concentration 270 nM, RXRa partner concentration 90 nM). Nature of the experiment: PBM binding z-score (relative to random genomic background probes); higher = stronger binding; sequences stand for … in GC…GCGATTGACAGCGTAGAATGAAGG
The procedure, abridged: (§1)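 Custom Agilent 4×180K protein-binding microarrays carried double-stranded probes. Their 34-nt variable regions held direct-repeat seeds, single-nucleotide variants, half-site ablations and random human genomic background sequences. Arrays were incubated 1 h with ligand-free nuclear receptor dimers in PBS pH 7.4, 2% milk, 0.02% Triton X-100, 1 mM DTT, 0.2 mg/mL BSA and 0.4 mg/ml salmon testes DNA. Antibodies against each partner (one per run) detected binding, and scanned fluorescence was regression-normalized. Binding z-scores use random background probes as reference.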
The sequence TCAGACACGTGAAGGTAACTCAGGTACGCAGTCG returned a PBM binding z-score of 0.416.
The same measure, in the same setting: the figure for CCTACTGGGCCATTCAAAGGTCATTGATCATATG is 5; for CGTCAAAGTTCAAGGTAACGTATCAGAAAGCAGC it is 4.22; for CCGTGTAGGTTATGGGGCATTCAGGCAACGGTGA it is 0.0818.
In turn, CGTCCAAGGTCAATGCTAGGTCCGTGAAAGCATT showed a PBM binding z-score of 3.8.
As to TCTTGTAGATCAAGCAGGTTACGAAAGCCTGAGT, the PBM binding z-score came out at 0.615.
Regarding ATCTCTAGGTAAAGTTCAGTGCAAGATCGATAGA, the PBM binding z-score worked out at 2.32.
On the same count and under the same terms, next, AGTCAAAGTTCATCTAGGTGACGTAAGATATGCT: 4.98; CGTCCAAGATCAGAGAGGTCAGTGAATGCCGAGT: 3.22.
The same measure, in the same setting: next, CAGCCTAGGTCAGAGCCAGTATAGGAGGAACGTT: 0.261.
The same measure, in the same setting: the figure for GCTAGCTGGTCAGTAAAAGGTCACACACCGGTCG is 5.04; for TCTGCTAGCTCAACGATGGTCAGCTAATCTGCTA it is -0.381; for AGAATGAGGTTATACGTAGATTAGGGAAGAAAGT it is 1.38.
Turning to TCTTGTAGATCAATTGAGGTTAAGAAAGTGCGCT, the PBM binding z-score was found to be 2.84.
Regarding GGAACGAGGGCAACTTGATAGCAGAGTTTGATGG, the PBM binding z-score came out at 0.872.
On the same count and under the same terms, next, TCGAGTAAGTTAGGGGCATTCAGAATGGCGTCGA: 0.512; CCTACTGGGCCAAAGGTCATTGCTTCCAATGCTC: 5.39.
The same measure, in the same setting: next, TTACCAAGGTGAAGATCGTTGATCCCTCTGTAGA: 0.123; CCAGGCAGGTGAAAGGTAACTCAGTCTGGTACGC: 0.457.
Take CCTCGGAGGACAGAAGGTCAGAGGTGTCCGCTTT: the PBM binding z-score came out at 1.4.
GCGACTGGGGCAAAGCAGGTTACCATTAGGTTGG had a PBM binding z-score of 0.143.
Same read-out and setting: the figure for TCTCGGAGAACACGAAAGGTCAGAGCTCGACATC is 3.39.
Same read-out and setting: next, CCTTACGGGTCAAGAGGTTATAGCACGACGAGCG: 3.63.
For the sequence TAGCCTAGGTCGTGGGCCAGTATACCACGCGAAC, the PBM binding z-score is -0.344.
Turning to TCATATAGGTAAATGCTAGGTGAAGGTCCGATCT, the PBM binding z-score worked out at 0.662.
The same measure, in the same setting: next, CCGAGTAGGTTATGGGGCATTCTGGCAACGGTGA: 0.151; TCATATAGGTTAACAGGTGAAAGTCCGTAAGTTA: 1.46.
On the same count and under the same terms, next, CCTCGGAGGACAGAAGGTCAGAGATGTCCGCTTT: 1.41.
Same read-out and setting: next, GCTTGTAGATCAATGTTAAGAAAGACTAAGCTAA: -0.629; GGAACGAAGGCAAGTTGATAGCAGAGTTTGATGG: -0.665.
On to CCTAGTTGGCCAGGAGGTCACACACCGGATATGA, for which the PBM binding z-score was determined as 4.27.
The same measure, in the same setting: the figure for GATACAGGATCAAGGCCAGAGTACGCGTATTGAT is -0.253; for ATATGTAGGTTATCGAGTCATTCAGTTTGCGCAT it is 0.622.
Same read-out and setting: the figure for ACTATCAGTTGACTTAGGGCAACCGATACGACGC is -0.0461; for CATACAAGGTCAGCTAGGCCAGAGTAGGGACGGC it is 2.51.
Still for that read-out and setting: next, CGTCGAAGTTCAACTAAGGTAACGTAAAGCACGC: 4.23.
Sequence ATATGTAGGTTATATCCGGGTCATTCAGGCTATG registered a PBM binding z-score of 3.78.
Still for that read-out and setting: the figure for TCTGGTTGGTCACGGAGGTCACACACGACGGGTA is 4.9; for TCGAGTAGGTTAGTCGGGGCATGCAGCCAACATA it is -0.00662; for CCTAACGGGTCACGAGGTTATAGCACGACGAGCG it is 4.45.

For a further experiment, the system named is PXR homodimer (NR concentration 270 nM). The experiment is described as above. The gist of the method:
as §1
With TCAGACACGTGAAGGTAACTCAGGTACGCAGTCG, the PBM binding z-score was -0.294.
The sequence CCTACTGGGCCATTCAAAGGTCATTGATCATATG yielded a PBM binding z-score of 2.28.
On the same count and under the same terms, the figure for CGTCAAAGTTCAAGGTAACGTATCAGAAAGCAGC is 3.05.
CCGTGTAGGTTATGGGGCATTCAGGCAACGGTGA yielded a PBM binding z-score of -0.178.
Consider CGTCCAAGGTCAATGCTAGGTCCGTGAAAGCATT, for which the PBM binding z-score came out at 0.579.
Same read-out and setting: the figure for TCTTGTAGATCAAGCAGGTTACGAAAGCCTGAGT is -0.0528; for ATCTCTAGGTAAAGTTCAGTGCAAGATCGATAGA it is 1.67.
AGTCAAAGTTCATCTAGGTGACGTAAGATATGCT registered a PBM binding z-score of 6.85.
Same read-out and setting: the figure for CGTCCAAGATCAGAGAGGTCAGTGAATGCCGAGT is 2.06; for CAGCCTAGGTCAGAGCCAGTATAGGAGGAACGTT it is -0.164.
GCTAGCTGGTCAGTAAAAGGTCACACACCGGTCG: the PBM binding z-score amounted to 0.209.
Still for that read-out and setting: the figure for TCTGCTAGCTCAACGATGGTCAGCTAATCTGCTA is -0.501; for AGAATGAGGTTATACGTAGATTAGGGAAGAAAGT it is 0.713; for TCTTGTAGATCAATTGAGGTTAAGAAAGTGCGCT it is 0.38.
On the same count and under the same terms, the figure for GGAACGAGGGCAACTTGATAGCAGAGTTTGATGG is 0.418; for TCGAGTAAGTTAGGGGCATTCAGAATGGCGTCGA it is 0.0747.
The same measure, in the same setting: the figure for CCTACTGGGCCAAAGGTCATTGCTTCCAATGCTC is 1.64.
As for TTACCAAGGTGAAGATCGTTGATCCCTCTGTAGA, the PBM binding z-score is -0.895.
In turn, CCAGGCAGGTGAAAGGTAACTCAGTCTGGTACGC had a PBM binding z-score of -0.265.
Same read-out and setting: the figure for CCTCGGAGGACAGAAGGTCAGAGGTGTCCGCTTT is 0.183; for GCGACTGGGGCAAAGCAGGTTACCATTAGGTTGG it is -0.296.
Same read-out and setting: the figure for TCTCGGAGAACACGAAAGGTCAGAGCTCGACATC is 0.0795.
On the same count and under the same terms, next, CCTTACGGGTCAAGAGGTTATAGCACGACGAGCG: 0.116; TAGCCTAGGTCGTGGGCCAGTATACCACGCGAAC: -0.949.
TCATATAGGTAAATGCTAGGTGAAGGTCCGATCT had a PBM binding z-score of 0.475.
Same read-out and setting: the figure for CCGAGTAGGTTATGGGGCATTCTGGCAACGGTGA is 0.0972; for TCATATAGGTTAACAGGTGAAAGTCCGTAAGTTA it is 0.372; for CCTCGGAGGACAGAAGGTCAGAGATGTCCGCTTT it is 0.164.
Same read-out and setting: the figure for GCTTGTAGATCAATGTTAAGAAAGACTAAGCTAA is -0.348; for GGAACGAAGGCAAGTTGATAGCAGAGTTTGATGG it is -0.247.
The same measure, in the same setting: the figure for CCTAGTTGGCCAGGAGGTCACACACCGGATATGA is 1.23; for GATACAGGATCAAGGCCAGAGTACGCGTATTGAT it is -0.0263; for ATATGTAGGTTATCGAGTCATTCAGTTTGCGCAT it is 0.241.
With ACTATCAGTTGACTTAGGGCAACCGATACGACGC, the PBM binding z-score was 0.241.
On the same count and under the same terms, the figure for CATACAAGGTCAGCTAGGCCAGAGTAGGGACGGC is 0.612.
On the same count and under the same terms, the figure for CGTCGAAGTTCAACTAAGGTAACGTAAAGCACGC is 2.7; for ATATGTAGGTTATATCCGGGTCATTCAGGCTATG it is 2.63; for TCTGGTTGGTCACGGAGGTCACACACGACGGGTA it is 2.06.
Same read-out and setting: next, TCGAGTAGGTTAGTCGGGGCATGCAGCCAACATA: -0.418; CCTAACGGGTCACGAGGTTATAGCACGACGAGCG: 0.408.
